What is called inhibition is the drop in the measured response relative to a control, in per cent.

Screen size: about 97,000 compounds; about 140 (0.14%) were called active. What follows is part of a selection rich in actives, with near analogues and random picks from the rest. Unmarked numbers belong to inactive results.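 How the source made its calls: active means inhibition above the screen-wide mean inhibition plus 3 SD (cut at about 15% in these data); inactive means the rest.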

Sequence of Ephrin type-B receptor 4 (Homo sapiens) (P54760 whole entry, looked up, the tested form may be a part): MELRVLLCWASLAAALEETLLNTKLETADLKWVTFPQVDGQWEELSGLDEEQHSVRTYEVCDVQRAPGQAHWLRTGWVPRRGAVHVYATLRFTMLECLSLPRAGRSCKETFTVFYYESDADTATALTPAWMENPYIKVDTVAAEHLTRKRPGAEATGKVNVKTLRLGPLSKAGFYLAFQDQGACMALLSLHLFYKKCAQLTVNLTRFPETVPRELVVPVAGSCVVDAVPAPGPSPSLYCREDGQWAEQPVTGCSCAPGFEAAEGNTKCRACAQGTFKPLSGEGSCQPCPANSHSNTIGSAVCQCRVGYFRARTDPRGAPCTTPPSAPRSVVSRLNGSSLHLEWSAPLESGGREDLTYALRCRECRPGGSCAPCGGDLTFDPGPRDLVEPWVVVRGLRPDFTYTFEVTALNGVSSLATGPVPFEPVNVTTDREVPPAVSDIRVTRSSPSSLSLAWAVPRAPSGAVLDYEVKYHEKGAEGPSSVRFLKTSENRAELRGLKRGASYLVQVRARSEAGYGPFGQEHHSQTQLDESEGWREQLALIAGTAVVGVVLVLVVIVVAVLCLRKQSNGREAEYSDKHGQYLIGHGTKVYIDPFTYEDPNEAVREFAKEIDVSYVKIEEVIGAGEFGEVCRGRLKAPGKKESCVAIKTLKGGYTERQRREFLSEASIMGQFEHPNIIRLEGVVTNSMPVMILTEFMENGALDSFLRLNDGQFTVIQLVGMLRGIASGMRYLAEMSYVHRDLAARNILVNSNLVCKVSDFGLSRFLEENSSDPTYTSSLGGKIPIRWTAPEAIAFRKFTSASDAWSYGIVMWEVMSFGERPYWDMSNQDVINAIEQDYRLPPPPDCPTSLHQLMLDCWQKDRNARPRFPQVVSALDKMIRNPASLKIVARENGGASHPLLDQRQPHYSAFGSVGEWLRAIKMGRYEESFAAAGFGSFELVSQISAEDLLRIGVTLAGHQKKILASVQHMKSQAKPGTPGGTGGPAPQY

This test concerns the target Ephrin type-B receptor 4 (Homo sapiens) (UniProt P54760). The test can be described thus: EphB4-ephrin-B2 interaction antagonists, primary screen, biochemical, TNYL-RAW peptide probe, fluorescence polarization (AID 720).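 Further: 0% = DMSO wells and 100% = excess unlabeled TNYL-RAW peptide.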 To be noted: EphB4 LBD / TNYL-RAW-Alexa532 peptide, at 7 µM, active compounds read high. (In general: In fluorescence polarisation assays a small probe gives low polarisation when free and higher when bound to something large.)
As to `CC(C)NC(=O)CSc1ccccc1C(=O)NCc1ccc2c(c1)OCO2`, the inhibition was 2.19%.

For the molecule `O=[N+]([O-])c1ccccc1/C=N/n1c(COc2ccccc2)n[nH]c1=S`, the inhibition was 2.36%.

For `Oc1ccc(CNc2ccccc2O)cc1`, the inhibition was -12.7%.

Turning to `COC(=O)c1ccccc1OCC(=O)N1CCN(c2ccc(Cl)cc2)CC1`, the inhibition was -4.75%.

`COc1ccc(NC(=O)/C(Cl)=C(/Cl)S(=O)Cc2ccc(C)cc2)cn1` (stereo not given): the inhibition was 7.2%.

For the molecule `Cc1cc(Nc2ccccc2)nc(N)n1`, the inhibition is -7.64%.

With `Cc1ccc(NC(=O)C(C)c2cccc(C(=O)c3ccccc3)c2)cc1` (stereo not given), the inhibition was -1.1%.

`CCN(CC)C(=O)CN(c1cccc(OC)c1)S(=O)(=O)c1ccc(C)cc1`: the inhibition is -6.83%.

For the molecule `O=C(c1ccc(CN2CCOCC2)cc1)N1CCN(c2ccccc2F)CC1`, the inhibition is -2.74%.

In the case of `CC(=O)c1cccc(NC(=O)N2CCCC2C(=O)NCCc2ccccc2)c1` (stereo not given), the inhibition was 0.44%.

As for `CN(C)/C=C(/C(=O)c1ccc(Cl)cc1)S(=O)(=O)c1ccccc1`, the inhibition is -11.6%.

For `OC(COCCC12CC3CC(CC(C3)C1)C2)CN1CCCCC1` (stereo not given), the inhibition is 2.92%.

As to `CC(C)c1ccc(N2CCN(C(=O)c3ccccc3NC(=O)/C=C(\C(=O)O)c3ccccc3)CC2)cc1`, the inhibition was -2.32%.

Regarding `O=c1[nH][nH]c(C(F)(F)F)c1C=NCc1ccccc1Cl`, the inhibition was 2.43%.

For `O=C(N/N=C/c1ccc(O)cc1)/C(=C/c1ccc([N+](=O)[O-])cc1)NC(=O)c1ccccc1`, the inhibition is -1.89%.

Regarding `CCCCOc1ccc(CSC(=N)N)cc1[N+](=O)[O-]`, the inhibition is -6.89%.

Regarding `N=c1c2c3c(sc2nc2n1CCCCC2)CCCC3`, the inhibition was 6.43%.

As to `CC(=O)c1cccc(NC(=O)N2CCCC2C(=O)NCCC(C)C)c1` (stereo not given), the inhibition is 3.74%.

As for `Cc1cccc(NC(=O)c2ccc(OCC(=O)NCc3ccccc3)cc2)c1C`, the inhibition was 0.02%.

Take `O=C(NCC(=O)N(Cc1cccs1)C(C(=O)NC1CCCCC1)c1ccco1)c1cccs1` (stereo not given): the inhibition was -1.39%.

In the case of `C/C(=N\NC(=O)c1nc(C)cc(C)n1)c1ccccc1`, the inhibition was 3.33%.

Regarding `COc1ccc(C(=O)OCC(=O)NCC2CCCCC2)cc1S(=O)(=O)N1CCCc2ccccc21`, the inhibition was -0.59%.

For `Cc1ccccc1OC(=O)Cn1c(C(F)(F)F)nc2ccccc21`, the inhibition is -8.85%.

With `CCOc1cc(C(=O)Nc2c(C)ccc3nsnc23)cc(OCC)c1OCC`, the inhibition was -8.62%.

Turning to `O=[N+]([O-])c1ccc(N2CCN(S(=O)(=O)c3ccc4ccccc4c3)CC2)cc1NCc1ccco1`, the inhibition is 0.12%.

For `O=C(c1cc2sccc2n1Cc1ccc(F)cc1)N1CCc2ccccc21`, the inhibition was 4.78%.

In the case of `Cc1ccc(NC2(C#N)C(=O)Nc3ccccc32)cc1` (stereo not given), the inhibition is 0.9%.

Regarding `Cc1cccc(NC(=S)Nc2ccc(Br)cc2)c1`, the inhibition is 1.26%.

Regarding `Cc1ccc(/C=N\n2c(-c3ccccc3)n[nH]c2=S)s1`, the inhibition was -7.78%.

For `Cc1cc(=O)oc2cc(OC(C)C(=O)Nc3ccc(N4CCOCC4)cc3)ccc12` (stereo not given), the inhibition was 8.06%.

For `CS(=O)(=O)N1CCN(c2cccc(Cl)n2)CC1`, the inhibition is -3.22%.

As for `Cc1nc(NNC(=O)c2ccccc2)cc(-c2ccccc2)n1`, the inhibition was 8.09%.

As to `Cn1cnc([N+](=O)[O-])c1Nc1ccccc1O`, the inhibition is 2.1%.

In the case of `CCOC(=O)c1cnc(SCC(=O)Nc2cccc(OC)c2)nc1N`, the inhibition was 9.83%.

In the case of `ONC(=Nc1ccc(Cl)cc1)c1ccccc1Cl`, the inhibition is -1.3%.

On to `Cc1ccc(NC(=O)CSCC(=O)N2CCOCC2)cc1`, for which the inhibition is 1.18%.

On to `O=C(Cc1ccc(S(=O)(=O)N2CCOCC2)s1)NCCC(c1ccccc1)c1ccccc1`, for which the inhibition was -2.3%.

`COc1ccc(/C=C(/NC(=O)c2ccc(C)cc2)c2nc3ccccc3[nH]2)cc1OC`: the inhibition is -1.55%.

As to `O=C(c1ccccc1Oc1ccccc1)N1CCN(c2ccc(F)cc2)CC1`, the inhibition was 1.29%.

With `CCOC(=O)c1ccc2c(c1)nc(C)n2CC`, the inhibition is -0.83%.

In the case of `CCOC(=O)C1=C(c2ccccc2)N=C2SCC(=O)N2C1c1ccc(O)c(OC)c1` (stereo not given), the inhibition was 2.71%.

Regarding `CC(=O)Oc1ccc(NC(=O)CCC2CCCCC2)c(C(=O)O)c1`, the inhibition was 4.49%.

Turning to `N/C(=N\OC(=O)c1cc(-c2ccccc2)nc2ccccc12)c1ccncc1`, the inhibition is -5.76%.

Regarding `Nn1c(Cc2cccc3ccccc23)nnc1SCC(=O)N1CC(=O)Nc2ccccc21`, the inhibition is 5.41%.

As for `Nc1ccc(C(=O)OCC(=O)NC2CCCc3ccccc32)cc1[N+](=O)[O-]` (stereo not given), the inhibition was -2.7%.

Turning to `O=C(NCc1ccccc1Cl)c1csc2c1CCCCC2`, the inhibition was 2.57%.

Turning to `O=C(COc1ncnc2c(Cl)cc(Cl)cc12)N1CCN(S(=O)(=O)c2ccccc2)CC1`, the inhibition was -7.07%.

As for `CCCOc1cc(C)c(S(=O)(=O)n2nnc3ccccc32)cc1C`, the inhibition was -0.8%.

For the molecule `CN(C)CCNC(=O)Nc1cccc(Cl)c1Cl`, the inhibition was -7%.

Consider `Cc1ccc(C(=O)c2c(NC(=O)c3ccncc3)sc3c2CCCC3)cc1`, for which the inhibition was 1.3%.

Take `O=C1CCCC2=C1C(c1ccccc1)n1c(s/c(=C/c3cccc(F)c3)c1=O)=N2` (stereo not given): the inhibition was 1.22%.

On to `CCCc1nnc(NC(=O)CN2C(=O)c3ccccc3S2(=O)=O)s1`, for which the inhibition is 18.1% (active).

With `CCOC(=O)C1Sc2[nH]c(=O)sc2C(c2ccc(Cl)cc2)C1C(=O)OCC` (stereo not given), the inhibition is 6.17%.

As to `CC(C)Oc1ccc(Oc2ccc(C(F)(F)F)cn2)cc1`, the inhibition was -4.38%.

Take `Cc1[nH]n(-c2ccccc2)c(=O)c1CCOC(=O)c1ccc(C(F)(F)F)cc1`: the inhibition is 5.95%.

Take `O=C(COC(=O)c1ccccc1NC(=O)c1ccco1)Nc1ccc2c(c1)OC(F)(F)O2`: the inhibition is -1.26%.

For `COCCn1c(=S)[nH]c2cc(C(=O)NCCc3ccc(OC)c(OC)c3)ccc2c1=O`, the inhibition was -6.01%.

As to `Cc1ccc(SCC(=O)NC(=O)NCc2ccco2)c(C)c1`, the inhibition is -1.3%.

Take `CCCCNC(=O)CSc1nc2ccc(NC(=O)CSc3nnc(COc4ccccc4C)n3C)cc2s1`: the inhibition was -4.14%.

With `CCOc1ccc(NC(=O)CN(C)CC(=O)Nc2cccc(Cl)c2C)cc1OCC`, the inhibition is -10.2%.

Source of the values: PubChem BioAssay AID720 (The Scripps Research Institute Molecular Screening Center, 2007).
